Measurements published in PubChem BioAssay AID485313 (National Center for Advancing Translational Sciences (NCATS), 2010).
Hit rate of the full screen: of about 320,000 compounds, about 7,600 (2.4%) were called active. Roughly 3% stayed inconclusive and do not appear here. The call rests on the fitted dose curve; in most records, active means well fitted activation curve with a large enough effect; inconclusive means small, poorly fitted or top-dose-only effect; inactive means no such curve, though single readings can be large or run the other way. What follows is part of a selection rich in actives, with near analogues and random picks from the rest.
Potency means the concentration at half of the fitted maximal effect.

Experiment: qHTS Assay for NPC1 Promoter Activators; further: nearly all actives have a fitted effect of over 60% in size;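 on activation: reporter is driven by a mutant NPC1 promoter; % of control where 0% means no effect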
Settings: Huh7 NPC1 promoter luciferase reporter, 24 h; series mostly up to 9.22 µM; activation: at the top concentration
Summary of the method: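 Stable NPC1-promoter luciferase Huh7 line; cpd (DMSO) 24 h, 37 °C, 5% CO2; Amplite luciferase reagent 10 min RT; luminescence readout. qHTS format.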
For CN(c1ccccc1)S(=O)(=O)c1ccc(C(=O)NCCc2ccccc2)cc1, the “activation” value was 16.8% (inactive).
For CCC(C(=O)N1CCN(S(=O)(=O)c2sc(C(=O)O)c(C)c2C(=O)O)CC1)c1ccccc1 (centres undefined), the “activation” value was -0.87% (inactive).
With Cc1ccc(CN2CC(C(=O)NNC(=O)Cn3ccc(C(F)(F)F)n3)CC2=O)cc1 (centres undefined) the “activation” value was -1.82% (inactive).
In the case of C[C@@H](NC(=O)c1nc[nH]c1C(=O)N1CCN(C(=O)OC(C)(C)C)CC1)c1ccccc1, the “activation” value was -3.87% (inactive).
For CCC(=O)Nc1ccc(-c2ccc(N3CCCCC3)nn2)cc1, the Potency was 2.24 µM (active).
For COc1ccccc1CNC(=O)COC(=O)c1sc(C)nc1C, the “activation” value was -2.69% (inactive).
In the case of COC(=O)[C@]1(C)CCC[C@@]2(C)C3CC[C@]4(OC(C)=O)C[C@@]3(CCC21)CC4=NO (some centres undefined), the “activation” value was 4.54% (inactive).
In the case of Cn1c(CCN2CCCCCC2)nc2cc(NC(=O)Nc3ccccc3)ccc21, the Potency was 4.47 µM (active).
With CC1Cc2ccccc2N1S(=O)(=O)c1cccc(C(=O)NCC(c2ccco2)N2CCCC2)c1 (centres undefined) the “activation” value was -3.83% (inactive).
With COc1cc(SC)ccc1C(=O)N(Cc1ccccc1)c1ccccc1 the “activation” value was -0.508% (inactive).
For Cc1ccc(NC(=O)CCC(=O)N2CCC(c3ccccc3)=N2)cc1S(=O)(=O)N1CCCCC1, the “activation” value was -1.45% (inactive).
With CCOC(=O)c1sc(NC(=O)C2CSC3(C)CCC(=O)N23)nc1C (centres undefined) the “activation” value was -3.6% (inactive).
In the case of CSc1ncccc1C(=O)Nc1ccc2c(c1)OCO2, the “activation” value was -0.125% (inactive).
With CCCc1cc(C(=O)Nc2ccc(Cl)cn2)cs1 the Potency was 0.501 µM (active).
With CCn1ccnc1CN(C)C(=O)c1ccc2nc(Cc3ccc(OC)cc3)oc2c1 the “activation” value was -6.18% (inactive).
For Cc1ccc(SCCSc2ncccn2)cc1, the Potency was 1.26 µM (active).
In the case of O=c1[nH]c2cccnc2n1-c1ccc([N+](=O)[O-])cc1, the “activation” value was 2.63% (inactive).
With CNS(=O)(=O)c1ccc(NC(=O)Nc2ccc3c(c2)OCO3)cc1 the Potency was 2.51 µM (active).
In the case of COc1ccc(Cl)cc1NC(=O)COc1ccc2c(c1)OCO2, the “activation” value was -1.02% (inactive).
In the case of C/C(CC(=O)Nc1cccc(F)c1)=N\NC(=O)C(=O)NC1CCCCC1, the “activation” value was 0.249% (inactive).
With CCN(CC(=O)Nc1c(F)cccc1F)C(=O)c1ccc(-c2ccc(C(C)=O)cc2)o1 the “activation” value was -3.93% (inactive).
For O=C(Nc1cccc(Cl)c1)Nc1nnc(-c2ccccc2)o1, the “activation” value was -0.287% (inactive).
For O=C(NCCS(=O)(=O)NCc1ccc(F)cc1)c1ccccc1, the “activation” value was 2.14% (inactive).
For N#Cc1ccc(C(=O)OCC(=O)NC(=O)NC2CCCCC2)cc1, the “activation” value was -1.04% (inactive).
With CCC(=O)Nc1ccc(C(=O)Nc2cc(C)on2)cc1 the “activation” value was 11.6% (inactive).
With COC(=O)c1ccc(OC(=O)c2cnccn2)cc1 the “activation” value was 0.63% (inactive).
With CCOc1ccc(C(=O)CCC(=O)Nc2ccncc2)cc1 the “activation” value was -3.49% (inactive).
With O=C(NNC(=O)c1ccc(-n2cncn2)c([N+](=O)[O-])c1)c1ccccc1 the “activation” value was 0.697% (inactive).
For COc1ccc(-c2nc(SCC(=O)N3CCCC3)n[nH]2)cc1, the “activation” value was -1.33% (inactive).
For CC(=O)c1ccc(N2CCN(CC(O)c3ccccc3)CC2)cc1 (centres undefined), the “activation” value was -7.6% (inactive).
With O=c1c2ccccc2ncn1/N=C/c1ccccc1 the Potency was 1 µM (active).
In the case of CC1CC1C(=O)OCC(=O)Nc1cccc(F)c1 (centres undefined), the “activation” value was -0.27% (inactive).
With COc1ccc(/C=N/Nc2ccccc2C(=O)O)cc1 the Potency was 0.0891 µM (active).
With COc1ccc(-c2cc(C3CCN(c4ncccc4[N+](=O)[O-])CC3)[nH]n2)cc1 the “activation” value was 1.28% (inactive).
For CN(Cc1ccccc1)C(=O)c1ccc(COc2ccccc2)cc1, the “activation” value was -4.73% (inactive).
With O=C(N/N=C/c1ccco1)c1csc2c1CCCC2 the “activation” value was 25.4% (inactive).
In the case of O=C(Nc1cccc(F)c1)NC1CCCc2ccccc21 (centres undefined), the “activation” value was -3.18% (inactive).
For Cc1cc(O)cc(O)c1C(=O)Cc1cnn(-c2ccccc2)c1, the “activation” value was 5.07% (inactive).
In the case of COc1cc2ccccc2cc1C(=O)Nc1ccc(NC(=O)c2cccs2)cc1, the “activation” value was -3.43% (inactive).
With Cn1c(=NC(=O)c2cnccn2)sc2ccccc21 the Potency was 2 µM (active).
With O=C(COC(=O)c1ccc(Oc2ccccc2)cc1)Nc1nnc(-c2ccccc2)o1 the “activation” value was 6.91% (inactive).
With NC(=O)CSc1nnc(NC(=O)c2ccc3ccccc3c2)s1 the Potency was 3.16 µM (active).
With O=C(Nc1cccnc1)c1cc(Cl)ccc1Cl the “activation” value was -6.95% (inactive).
With COc1ccc(-c2csc(Cc3nc(O)cs3)n2)cc1 the Potency was 3.55 µM (active).
With NC(=O)NCCCC(=O)O the “activation” value was 2.96% (inactive).
With CN(CC(=O)Nc1ccc(F)c(F)c1F)C(=O)Cn1cnc2c1c(=O)n(C)c(=O)n2C the “activation” value was -0.741% (inactive).
For COC(=O)c1ccc(NCC(=O)N2CCCCCC2)cc1, the “activation” value was 27.8% (inactive).
For COc1cccc(/C=C/C(=O)Nc2ccc3c(c2)OCCO3)c1, the Potency was 2.51 µM (active).
In the case of COc1ccc([C@H]2CC(=O)C=C(/C=C/c3ccccc3)C2)cc1, the “activation” value was 29.5% (inactive).
In the case of COc1ccc(-c2noc(CN(C)S(=O)(=O)c3ccc(C)cc3)n2)cc1, the “activation” value was 16.4% (inactive).
For O=c1c2cc(-c3ccccc3)sc2nc2n1N=C(c1cccs1)CS2, the Potency was 3.16 µM (active).
For COCc1c(C(=O)OCC(=O)Nc2ccc(OC(F)F)cc2)oc2ccccc12, the “activation” value was -1.32% (inactive).
For CC1(C)O[C@@H]2[C@H](O1)[C@@H](CO)O[C@H]2n1c(N2CCCCC2)nc2c(N)ncnc21, the “activation” value was -3.42% (inactive).
In the case of Cc1ccccc1CSCC(=O)NC(=O)NC(C)(C)C, the “activation” value was -3.16% (inactive).
With CN(CC(=O)Nc1c(Cl)cccc1Cl)C(=O)CC1OC(=O)c2ccccc21 (centres undefined) the “activation” value was -3.28% (inactive).
With O=C(Nc1cc(C(F)(F)F)ccc1Cl)c1cc(C2CC2)on1 the “activation” value was 18.3% (inactive).
For Cc1cccc(NC(=O)Nc2ccc3c(c2)OCO3)n1, the Potency was 1.78 µM (active).
In the case of O=C(CSc1nc2ccccc2[nH]1)Nc1nc(-c2ccccc2)c(-c2ccccc2)o1, the “activation” value was -1.2% (inactive).
For O=C(c1cnn(-c2ccc(Cl)cc2)c1)c1ccccc1O, the Potency was 3.55 µM (active).
